# Compounds with a hit are over-represented: about 3.8% of the library has one in this group of screens.
# S2 tox – reduces viability in counter-screen for ATXN expression inhibitors. S2 cells (HEK-293 line with an ATXN2-luciferase reporter) viability, CellTiter-Fluor protease fluorescence, 24 h. Potency, µM (highest dose often 56.7 µM), hits mostly cytotoxic. actives 0.49% (n = 400,000). AID 651635; note: nearly all actives have a fitted effect of over 40% in size
# Nrf2 inh – blocks Nrf2 signaling. A549 ARE-Fluc reporter, luciferase luminescence, 18-24 h. Potency, µM (series often up to 46 µM), usual class: inhibitors. actives 2.1% (n = 360,000). AID 504444; note: nearly all actives have a fitted effect of over 60% in size
#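 Nrf2 activity is the BugLite luminescence, read 15 min after reagent at room temperature, following CellTiter-Fluor cytotoxicity readout (30 min, 37C). Compound titrations were applied for 18-24 h to 5000 A549 ARE_Fluc cells/well in 5% FBS OPTI-MEM.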
# HepG2 tox-1 – counter-screen for TGF-b inhibitors: cytotoxicity in HepG2 cells; HepG2 CAGA-GFP viability, ATP luminescence, 18 h; Potency, µM (doses to about 46.1 µM), usual class: cytotoxic; actives 0.76% (n = 410,000); AID 588856
#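 CellTiter-Glo luminescence gave cytotoxicity after 18 hours at 37 degrees C. The cells were HepG2 CAGA-GFP in 1% FBS DMEM, stimulated with 500 pg/mL TGF-beta after compound addition. %Activity was normalised to no-cell wells (complete cell-killing) and DMSO (no toxicity), and curves were fitted and classified.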
# A549 tox – A549 cytotoxicity, counter-screen for Nrf2 inhibitors | actives 0.16% (n = 390,000) | A549 ARE-Fluc cells, CellTiter-Fluor viability, 18-24 h | Potency, µM (doses to about 46 µM), usual class: inhibitors
#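 A549 ARE-Fluc cells in 5% FBS OPTI-MEM, 5000 cells/well, rested 2 h then exposed to compounds in concentration-response for 18-24 h at 37 °C. Viability by CellTiter-Fluor fluorescence (Ex 405/Em 525) after 30 min; luciferase luminescence (BugLite, 15 min, RT) read afterwards.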
# TGFb inhibitor – TGF-b pathway inhibition; HepG2 CAGA-GFP TGF-b/SMAD3 reporter, GFP fluorescence, 18 h; TGF-beta stimulated, 500 pg/mL final; Potency, µM (titrated, usually from 46.1 µM), usual class: inhibitors; actives 1.2% (n = 410,000); note: nearly all actives have a fitted effect of over 65% in size
#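 Smad-responsive CAGA-GFP expression was quantified in HEPG2 cells exposed to compounds and 500 pg/mL final TGF-beta for 18 h at 37 degrees C; unstimulated wells defined full inhibition.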
# ATXN2 expr inh – reduces ATXN2 reporter expression in HEK-293 cells. HEK-293 ATXN2-luciferase reporter, luminescence, 24 h. Potency, µM (titrated, usually from 57 µM), most hits filed as inhibitors. actives 0.72% (n = 360,000). AID 1745845; note: nearly all actives have a fitted effect of over 55% in size
#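 ATXN2-luciferase reporter cells (luciferase flanked by upstream and downstream ATXN2 gene portions) were treated 24 h at 37 °C with compounds at up to 57 uM. SteadyGlo luminescence gave expression; GF-AFC fluorescence gave viability.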
# TGFb confirm – confirmation of TGF-b signaling inhibitors in HepG2 reporter cells; shares compounds with TGFb inhibitor; HepG2 CAGA-GFP TGF-b reporter, GFP fluorescence, 18 h; cells stimulated with TGF-beta, 500 pg/mL; Potency, µM (series often up to 46.1 µM), hits mostly inhibitors; actives 63% (n = 1,600); AID 720534; note: nearly all actives have a fitted effect of over 65% in size
# HepG2 tox-2 – toxic to HepG2 cells in TGF-b counterscreen; shares compounds with TGFb inhibitor; HepG2 CAGA-GFP viability, ATP luminescence, 18 h; cells stimulated with TGF-beta, 500 pg/mL; Potency, µM (titrated, usually from 46.1 µM), usual class: inhibitors; actives 27% (n = 1,600); note: nearly all actives have a fitted effect of over 70% in size
# TGFb CCL64 inh – blocks TGF-b signaling in CCL64 reporter cells | actives 41% (n = 1,600) | shares compounds with TGFb inhibitor | CCL64 CAGA-GFP reporter, TGF-b stimulated, GFP fluorescence, 18 h | AID 720536 | Potency, µM (series often up to 46.1 µM), usual class: inhibitors; note: nearly all actives have a fitted effect of over 65% in size
# COP TGFb inh – TGF-b inhibition validated with COP promoter | actives 3% (n = 1,600) | Potency, µM (series often up to 46.1 µM), hits mostly inhibitors | HepG2 COP-GFP TGF-b reporter, GFP fluorescence, 18 h; cells stimulated by added recombinant TGF-beta | shares compounds with TGFb inhibitor; note: nearly all actives have a fitted effect of over 70% in size
# Hits are given with their value; n = inactive; u = inconclusive; x = no result shown; [ ] = dose if it differs, or a comment. Calls come from the whole dose curve; as a rule, active = well fitted curve in the direction sought with a large enough effect; inconclusive = small, poorly fitted or top-dose-only effect, or another doubt; inactive = no such curve, though single readings can be large; an effect the other way counts as inactive or inconclusive.
SMILES,S2 tox,Nrf2 inh,HepG2 tox-1,A549 tox,TGFb inhibitor,ATXN2 expr inh,TGFb confirm,HepG2 tox-2,TGFb CCL64 inh,COP TGFb inh
CCn1c(=O)c(C(=O)Nc2nc3ccccc3[nH]2)c(O)c2ccccc21,n,16µM,n,21µM,2µM,n,n,u,u,n
Cn1cc(-c2cnc3c(NC=O)cc(-c4cccc(C(F)(F)F)c4)cn23)cn1,n,x,n,x,11.2µM,n,23.1µM,n,u,n
CC(C)C(=O)N1CCN(c2ccc(NC(=O)c3ccc([N+](=O)[O-])o3)cc2Cl)CC1,n,n,n,u,7.94µM,u,5.8µM,20.6µM,u,n
Cc1ccc(NS(=O)(=O)c2ccc(OCC(=O)Nc3cccc([N+](=O)[O-])c3)c(C)c2)cc1,u,20.6µM,n,u,11.2µM,u,n,n,n,n
O=[N+]([O-])c1ccc(NS(=O)(=O)c2ccc(Cl)c(Cl)c2)cc1,u,x,n,x,10µM,u,10µM,7.3µM,u,n
Cc1ccc(NC(=S)/N=C(\N)Nc2nc(C)c3cc(C)ccc3n2)c(C)c1,n,u,n,n,10µM,n,4.6µM,n,u,n
C[C@@H]1CN([C@H](C)CO)S(=O)(=O)c2ccc(C3=CCCCC3)cc2O[C@H]1CN(C)C(=O)Cc1cccnc1,u,x,n,x,n,n,x,x,x,x
Cc1c(N=O)c(-c2ccccc2)n(O)[n+]1[O-],n,x,n,x,n,x,x,x,x,x
COc1ccc(-c2cc(C3CC3)nc(SCC(=O)c3cccs3)c2C#N)cc1,n,u,n,n,n,n,x,x,x,x
COC(=O)C1=C(C(=O)OC)SC(=C2C(=S)C(C)(C)N(C(=O)CC(C)C)c3ccccc32)S1,u,n,n,n,n,u,x,x,x,x
COc1ccc(NS(=O)(=O)c2ccc(OC)c(OC)c2)cc1OC,n,n,n,n,u,n,x,x,x,x
COc1ccccc1N1CCN(C(=O)NCc2ccc(Cl)cc2)CC1,n,n,n,n,n,n,x,x,x,x
CN(C)c1ccc(C2CNC(c3ccc(Cl)c([N+](=O)[O-])c3)c3[nH]c4ccccc4c32)cc1 (centres undefined),u,n,n,n,8.9µM,x,u,n,21µM,n
COc1ccc(S(=O)(=O)N2CCC(C(=O)N3CCc4ccccc4C3)CC2)cc1Cl,n,u,n,n,u,n,u,n,u,n
Oc1ccccc1-c1nc(NCc2cccnc2)c2ccccc2n1,n,12µM,n,u,20µM,u,u,u,u,n
CCCn1ccc2c(OCC(=O)Nc3ccc(NC(C)=O)cc3)cccc2c1=O,n,n,n,n,n,n,x,x,x,x
NC(c1csc(NC(=O)Nc2ccc(OC(F)(F)F)cc2)n1)C1CCCCC1 (centres undefined),u,x,7.94µM,x,8.91µM,u,u,18.4µM,20.6µM,u
CCOc1ccc(-c2c(C)nn3c(C)c(C(=O)NCC(C)c4ccccc4)cnc23)cc1OCC (centres undefined),x,u,n,n,n,x,x,x,x,x
COC(=O)CCS(=O)(=O)c1nc(-c2ccccc2)cc(C(F)(F)F)n1,x,u,14µM,u,5µM,u,4.6µM,15µM,2.1µM,u
O=C(N/N=C/c1ccc[nH]1)c1ccc(COc2cccc3cccnc23)cc1,u,u,n,7.31µM,1.78µM,7.52µM,18.4µM,u,2.06µM,n
O=C(COC(=O)COc1ccc(Cl)cc1)NC1CCCCCC1,n,n,n,n,n,n,x,x,x,x
COc1ccc(S(=O)(=O)Nc2ccc(F)c(F)c2)cc1Cl,n,u,n,n,10µM,n,n,n,n,n
CCCNC(=O)c1ccc2c(=O)c(O)c(-c3ccc(Cl)c([N+](=O)[O-])c3)[nH]c2c1,u,n,n,n,7.1µM,n,5.2µM,u,6.5µM,n
COc1ccccc1N1CCN(C(=O)c2ccc(-c3ccc(Cl)cc3)o2)CC1,u,u,n,n,8.9µM,x,13µM,12µM,u,n
NC(=O)c1ccc(NC(=O)COC(=O)C2(c3cccc(F)c3)CCCC2)cc1,n,n,n,n,n,x,x,x,x,x
SMILES,S2 tox,Nrf2 inh,HepG2 tox-1,A549 tox,TGFb inhibitor,ATXN2 expr inh,TGFb confirm,HepG2 tox-2,TGFb CCL64 inh,COP TGFb inh
COc1cc2nc(CN3CCN(S(=O)(=O)c4ccccc4)CC3)[nH]c(=O)c2cc1OC,n,n,n,n,n,n,x,x,x,x
COc1ccc2oc(=Nc3cc(F)ccc3F)c(C(N)=O)cc2c1,n,n,n,n,8.91µM,n,u,n,n,n
COc1ccc(NC(=O)c2cnc3sc(N4CCOCC4)nn3c2=O)c(OC)c1,n,u,n,n,n,n,x,x,x,x
O=C(O)/C=C/C(=O)Nc1ccc(-c2ccccc2)cc1,n,u,n,n,n,n,x,x,x,x
Cc1ccc(SC2=C(N(C)C)C(=O)c3ccccc3C2=O)cc1,u,n,n,n,10µM,u,u,n,21µM,n
C=CCOC(=O)C1=C[C@@H](c2ccc3c(c2)OCO3)C[C@@H](OCc2ccc(CO)cc2)O1,n,n,n,n,n,n,x,x,x,x
CCOc1ccc(CCN2C(=S)N([C@@H](CC(C)C)CN3CCC[C@@H]3CN3C(=S)NC[C@@H]3CC(C)C)C[C@@H]2Cc2ccc(O)cc2)cc1,13µM,x,n,x,6.3µM,u,u,u,18µM,n
Cc1nc(-c2cccc(NC(=O)c3ccco3)c2)cs1,n,n,n,n,n,n,x,x,x,x
CNc1oc(-c2ccc(F)cc2)nc1S(=O)(=O)c1ccccc1,u,n,n,n,n,n,x,x,x,x
CC(=O)OC1CCC2(C)C(CCC3C4CC=C(C(C)=O)C4(C)OC(=O)CC32)C1 (centres undefined),2.5µM,x,13µM,x,4µM,x,18µM,12µM,2.9µM,u
COc1ccc(C(=O)Nc2ccc(S(=O)(=O)N3CCOCC3)cc2)cc1,n,n,n,n,u,n,x,x,x,x
COc1ccc2ccccc2c1/C=N/NC(=O)c1nnn(-c2nonc2N)c1C(C)C,n,n,n,n,u,n,x,x,x,x
